According to PubChem BioAssay (NCATS):
Activity calls are given as the source filed them. Calls come from the whole dose curve; as a rule, active = well fitted activation curve with a large enough effect; inconclusive = small, poorly fitted or top-dose-only effect; inactive = no such curve, though single readings can be large or run the other way.

molecular target: Cytochrome P450 3A4 (Homo sapiens) (UniProt P08684); experiment: qHTS Assay for Activators of Cytochrome P450 3A4 (AID 885); settings: recombinant CYP3A4, Luciferin-PPXE luminescence, 60 min; series mostly up to 57.1 µM; note: nearly all actives have a fitted effect of over 65% in size
Sequence (P08684 whole entry, looked up): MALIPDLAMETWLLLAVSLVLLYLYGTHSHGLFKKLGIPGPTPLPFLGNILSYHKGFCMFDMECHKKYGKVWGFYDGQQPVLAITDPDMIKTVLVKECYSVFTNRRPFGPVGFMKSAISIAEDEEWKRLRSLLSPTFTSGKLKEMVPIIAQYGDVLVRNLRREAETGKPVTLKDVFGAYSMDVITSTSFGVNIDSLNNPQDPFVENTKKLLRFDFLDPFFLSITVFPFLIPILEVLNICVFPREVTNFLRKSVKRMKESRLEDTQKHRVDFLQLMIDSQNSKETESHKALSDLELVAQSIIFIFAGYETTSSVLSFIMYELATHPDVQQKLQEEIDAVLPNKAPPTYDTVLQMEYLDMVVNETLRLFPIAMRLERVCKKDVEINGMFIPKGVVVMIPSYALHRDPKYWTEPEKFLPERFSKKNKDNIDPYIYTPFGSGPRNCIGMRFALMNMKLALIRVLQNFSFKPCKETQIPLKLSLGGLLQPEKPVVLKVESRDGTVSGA
Outline: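 Human CYP3A4 (20 nM) with Luciferin-PPXE at 25 uM (its KM) in 200 mM KPO4; 10 min compound preincubation, then NADPH regeneration and 60 min reaction at RT. Luciferin read by luminescence; normalized to 57 uM ketoconazole full inhibition.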

Potency, inactive:
C/C(=C\[C@@H](NP(=O)(c1ccccc1)c1ccccc1)c1ccccc1)CO[Si](c1ccccc1)(c1ccccc1)C(C)(C)C
COC(=O)c1ccc(C(NC(=O)OCc2ccccc2)/C(C)=C/[C@@H](C)C(=O)N[C@@H](CO)Cc2ccccc2)cc1 (stereo partly specified)
CCCCCCN(C(=O)CCCCCN1C(=O)NC(C2CC2)C(C(=O)OCc2ccccc2)=C1C)C(C(=O)NCCCC)c1ccc(OCC(=O)OC)c(C(=O)OC)c1 (stereo unspecified)
CC(=O)N1[C@H](C)C=C[C@]1(Cc1ccccc1)C(=O)NCc1ccc(C)o1
COC(=O)c1ccc(C(NC(=O)OCc2ccccc2)/C(F)=C/[C@@H](C)C(=O)NCc2cc(C)on2)cc1 (stereo partly specified)
CC(C)(C)[Si](OCC[C@@H]1C[C@@]1(C)[C@@H](NP(=O)(c1ccccc1)c1ccccc1)c1ccccc1)(c1ccccc1)c1ccccc1
COC(=O)c1ccc(C(NC(=O)OCc2ccccc2)/C(=C/[C@@H](C)C(=O)N(C)Cc2ccccc2)c2cccnc2)cc1 (stereo partly specified)
CCNC(=O)[C@H](C)/C=C/C(NC(=O)OCc1ccccc1)c1ccc(C(=O)OC)cc1 (stereo partly specified)
COC(=O)c1ccc(C(NC(=O)OCc2ccccc2)/C(F)=C/[C@@H](C)C(=O)NCc2cccnc2)cc1 (stereo partly specified)
COC(=O)c1ccc(C(NC(=O)OCc2ccccc2)/C(C)=C/[C@@H](C)C(=O)NCc2cc(C)on2)cc1 (stereo partly specified)
COC(=O)c1ccc(C(NC(=O)OCc2ccccc2)/C(=C/[C@@H](C)C(=O)NCc2ccc(S(C)(=O)=O)cc2)c2cccnc2)cc1 (stereo partly specified)
CCC[C@@H]1C[C@@]1(CCC)[C@@H](NC(=O)c1ccccc1)c1ccc(C(=O)OC)cc1
CC(=O)N1[C@H](C)C=C[C@]1(Cc1ccccc1)C(=O)NCc1cc(F)cc(C(F)(F)F)c1
C[C@@H]1C=C[C@](Cc2ccccc2)(C(=O)NCC2CC2)N1C(=O)c1ccccc1
COC(=O)c1ccc(C(NC(=O)OCc2ccccc2)/C(I)=C/[C@@H](C)C(=O)NCc2ccc(C)o2)cc1 (stereo partly specified)
COC(=O)c1ccc(C(NC(=O)OCc2ccccc2)/C(F)=C/[C@@H](C)C(=O)NCc2ccc(-c3ccccc3)cc2)cc1 (stereo partly specified)
COC(=O)c1ccc(C(/C=C/[C@@H](C)C(=O)N[C@H](C)CO)NC(=O)OCc2ccccc2)cc1 (stereo partly specified)
COC(=O)c1ccc(C(NC(=O)OCc2ccccc2)/C(F)=C/[C@@H](C)C(=O)NCc2nc3ccccc3s2)cc1 (stereo partly specified)
COC(=O)c1ccc(C(NC(=O)OCc2ccccc2)/C(=C/[C@@H](C)C(=O)NCc2cc(C)on2)c2cccnc2)cc1 (stereo partly specified)
COC(=O)[C@@H]1CCCN1C(=O)[C@H]1C[C@@H]1[C@H](NC(=O)OCc1ccccc1)c1ccccc1
CC(C)CC1(C(=O)NCC2CC2)C=CCN1C(=O)c1ccccc1 (stereo unspecified)
O=C1C(Cl)=C(NC2CCc3ccccc32)C(=O)c2ncccc21 (stereo unspecified)
CCCCCCN(C(=O)CCCCCN1C(=O)NC(c2ccc(Cl)cc2)C(C(=O)OCc2ccccc2)=C1C)C(C(=O)NCCCC)c1ccc(OCC(=O)OC)c(C(=O)OC)c1 (stereo unspecified)
CC(C)(C)NC(=O)C(c1ccc(I)cc1)N(CCN1CCOCC1)C(=O)CCCNC(=O)c1ccccc1 (stereo unspecified)
COC(=O)c1ccc(C(NC(=O)OCc2ccccc2)/C(=C/[C@@H](C)C(=O)NCc2ccc(OC)c(O)c2)c2cccnc2)cc1 (stereo partly specified)
COC(=O)N1[C@H](Cc2ccccc2)C=C[C@]1(C)C(=O)NCc1ccccn1
COC(=O)c1ccc(C(NC(=O)OCc2ccccc2)/C(=C/[C@@H](C)C(=O)NCc2ccc(C)o2)c2cccnc2)cc1 (stereo partly specified)
CCCCNC(=O)C(c1ccc(OCC(=O)OC)c(C(=O)OC)c1)N(Cc1ccccn1)C(=O)CCCCCN1C(=O)NC(c2ccc(-c3ccccc3)cc2)C(C(=O)OCc2ccccc2)=C1C (stereo unspecified)
COC(=O)c1ccc(C(NC(=O)OCc2ccccc2)/C(=C/[C@@H](C)C(=O)NCCc2c[nH]c3ccccc23)c2cccnc2)cc1 (stereo partly specified)
CCCCCCN(C(=O)CCCCCN1C(=O)NC(c2ccc(C3CCCCC3)cc2)C(C(=O)OCc2ccccc2)=C1C)C(C(=O)NCCCC)c1ccc(OCC(=O)OC)c(C(=O)OC)c1 (stereo unspecified)
Cc1nn(-c2ccccc2)nc1CNC(=O)C(C)Cc1ccccc1 (stereo unspecified)
